Experimental data published in PubChem BioAssay (EPA / NIEHS).
“And” between values parts separate entries of the source, which are not always exact repeats. Identical values can stand only once. Results filed as inconclusive are left out. Some compounds were tested as several samples or in several runs, with calls that do not always agree. The source made the active and inactive calls. The calls were made as follows, unless noted: active = hit-call score of the fitted dose curve at least 0.9, where 1 is the maximum; inactive = score below 0.9.

Tests used:
[1] = IUF_NPC1a_proliferation_area_72hr: Leibniz Research Institute for Environmental Medicine (IUF) 72-hour Neural Progenitor Cell Proliferation Area Assay (NPC1a) (AID 2284208)
In short: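 Measured in 3D suspension: each well held one primary hNPC sphere grown with EGF and FGF at pH 7.2-7.6. Compound stayed on for 72 h, then area was imaged; spheres lacking growth factors defined reduced proliferation.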

[2] = IUF_NPC1_viability_72hr: Viability Assessment at 72 hours in the Leibniz Research Institute for Environmental Medicine (IUF) Neural Progenitor Cell Proliferation Assay (NPC1) (AID 2284209)
In short: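 Single spheres (0.25-0.35 mm) of human fetal cortex-derived neural progenitor cells were grown in proliferation medium with EGF and FGF at 37C and 5% CO2. They were exposed for 72 h without renewal, and viability was read by alamar blue resorufin fluorescence.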

[3] = CCTE_Mundy_HCI_Cortical_Synap_Neur_Matur_NeuriteSpotCountPerNeuriteLength: CCTE's Synaptogenesis and Neurite Maturation Assay in rat cortical cells for Neurite Spot Count per Neurite Length, Mundy Lab (AID 2284210)
In short: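 Primary rat cortical neurons, compound exposure DIV 7–12, 288.33 h endpoint. Hoechst, anti-MAP2 and anti-synaptophysin labelling; neurite-associated puncta per neurite length scored by automated imaging relative to DMSO controls.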

[4] = CCTE_Mundy_HCI_Cortical_Synap_Neur_Matur_BPCount: CCTE's Synaptogenesis and Neurite Maturation Assay in rat cortical cells for Branch Point Count, Mundy Lab (AID 2284211)
In short: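 Rat primary cortical cultures, AraC added DIV 5; chemicals dosed DIV 7 through DIV 12. Fixed cells stained for MAP2, synaptophysin and Hoechst; neurite branch points counted by automated high-content imaging, fitted relative to DMSO.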

[5] = CCTE_Mundy_HCI_Cortical_NOG_NeuriteCount: CCTE's Neurite Outgrowth Assay in rat cortical cells for Neurite Count, Mundy Lab (AID 2284212);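 also: cells fixed about two days after chemical exposure began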
In short: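 Neurite number per cell from high-content imaging of betaIII-tubulin immunostaining, with Hoechst nuclear counterstain.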

[6] = CCTE_Mundy_HCI_Cortical_NOG_NeuriteLength: CCTE's Neurite Outgrowth Assay in rat cortical cells for Neurite Length, Mundy Lab (AID 2284213);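 as to AC50: neurites imaged about 48 to 50 h after chemical exposure began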
In short: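 Neurite length was read by high-content imaging of βIII-tubulin-labelled neurites in rat primary cortical cultures. Activity was fitted relative to DMSO.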

[7] = CCTE_Mundy_HCI_Cortical_Synap_Neur_Matur_NeuriteLength: CCTE's Synaptogenesis and Neurite Maturation Assay in rat cortical cells for Neurite Length, Mundy Lab (AID 2284214)
In short: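 Rat primary cortical cultures, AraC added DIV 5, dosed DIV 7 through DIV 12 […]. Fixed, MAP2/synaptophysin immunostained with Hoechst; neurite length by high-content imaging, fitted in positive direction versus DMSO.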

[8] = CCTE_Mundy_HCI_Cortical_Synap_Neur_Matur_SynapseCount: CCTE's Synaptogenesis and Neurite Maturation Assay in rat cortical cells for Synapse Count, Mundy Lab (AID 2284218)
In short: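 Rat primary cortical cultures, AraC at DIV 5, chemical dosing DIV 7 to DIV 12 (288.33 h). Fixed cells stained for MAP2, synaptophysin and Hoechst; synapses per neuron counted by high-content imaging, loss of signal versus DMSO.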

[9] = CCTE_Mundy_HCI_Cortical_Synap_Neur_Matur_NeuriteCount: CCTE's Synaptogenesis and Neurite Maturation Assay in rat cortical cells for Neurite Count, Mundy Lab (AID 2284222)
In short: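 Primary rat cortical cells were plated, treated with AraC at DIV 5, then exposed to chemicals from DIV 7 through DIV 12. After fixation and immunostaining for MAP2 and synaptophysin, imaging quantified neurites, with DMSO as the negative control.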

[10] = CCTE_Mundy_HCI_Cortical_Synap_Neur_Matur_CellBodySpotCount: CCTE's Synaptogenesis and Neurite Maturation Assay in rat cortical cells for Cell Body Spot Count, Mundy Lab (AID 2284223)
In short: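 Chemicals were applied to AraC-treated rat primary cortical cells at DIV 7 and measured at DIV 12. Fixed cells were labelled for MAP2, synaptophysin and nuclei, and high-content imaging gave cell body synaptophysin spot counts per neuron relative to DMSO.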

[11] = CCTE_Mundy_HCI_hNP1_Pro_ResponderAvgInten: CCTE's Proliferation Assay in human neuroprogenitor cells, Mundy Lab (AID 2284224; active = hit-call score of the fitted dose curve at least 0.9, where 1 is the maximum;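 also: human neural progenitor cells hNP1 derived from WA09 embryonic stem cells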)
In short: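 Proliferation was scored as BrdU labelling intensity in human neural progenitors derived from WA09 embryonic cells, measured 26.25 hours after chemical dosing. Activity was fitted relative to DMSO.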

[12] = BSK_BT_PBMCCytotoxicity: PBMC Cytotoxicity Assessment in the BioMAP Diversity Plus: BT Assay (AID 2284225); conditions: primary human B cells with PBMC;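 also: PBMC viability measured by Alamar Blue dye reduction fluorescence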
In short: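 PBMC (75,000/well) pretreated with compound 1 h, then activated with SEB and TSST-1 (20 ng/mL each final), incubated 90 h; Alamar Blue added 6 h, fluorescence read at 546/580 nm. Fitted relative to DMSO.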

[13] = read-out: Secreted IgG (sIgG), gene 3500; assay: BSK_BT_sIgG: BioMAP Diversity Plus: BT Assay for Secreted IgG (sIgG) Biomarker Activity (AID 2284226); conditions: primary human B cells with PBMC
In short: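 Human B cell plus PBMC co-culture; secreted IgG measured by ELISA 24 h after chemical dosing. Response fitted in positive direction relative to DMSO baseline.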

[14] = BSK_BT_Bcell_Proliferation: Viability Assessment in the BioMAP Diversity Plus: BT Assay for B cell Proliferation (AID 2284227); conditions: primary human B cells with PBMC
In short: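 Read-out is absorbance at 560 nm from sulforhodamine B staining of total protein, reflecting relative cell numbers in a human B cell and PBMC co-culture after 72 h of chemical exposure. Values were referenced to DMSO.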

[15] = read-out: Interleukin 6 (IL6), IL6 (gene 3569); assay: BSK_BT_xIL6: BioMAP Diversity Plus: BT Assay for Interleukin 6 (IL6) Biomarker Activity (AID 2284228); conditions: primary human B cells with PBMC
In short: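 IL-6 secretion measured (Luminex xMAP) in human primary B cell + PBMC co-culture at 24 h of chemical exposure; DMSO served as negative control and activity baseline, with curves fitted for increase.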

[16] = read-out: Interleukin 17A (IL17A), IL17A (gene 3605); assay: BSK_BT_xIL17A: BioMAP Diversity Plus: BT Assay for Interleukin 17A (IL17A) Biomarker Activity (AID 2284229); conditions: primary human B cells with PBMC
In short: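 Human primary B cells plus PBMC, treated 24 h with chemicals; supernatant IL-17A quantified on Luminex xMAP beads. Gain of signal over DMSO control scored as activity.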

[17] = read-out: Tumor necrosis factor (Homo sapiens) (UniProt P01375); assay: BSK_BT_xTNFa: BioMAP Diversity Plus: BT Assay for Tumor necrosis factor alpha (TNF-alpha) Biomarker Activity (AID 2284230); conditions: primary human B cells with PBMC
In short: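 Human primary co-culture of B cells and peripheral blood mononuclear cells; TNF-alpha in supernatant, 24 h post-dose, Luminex multiplex; DMSO = baseline.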

[18] = TAMU_PeakParms_SingleDonor1434_Chronotropy: Texas A&M University (TAMU) 1.5-hr Human Induced Pluripotent Stem Cell (iPSC)-derived Cardiomyocytes Calcium (Ca+2) Flux Assay for Cardiotoxicity: Chronotropy (changes in peak frequency) (AID 2284217); conditions: actives raise or lower the signal
In short: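 iPSC-CMs, donor 1434; 4 conc (0.2–100 uM), 0.5% v/v DMSO, 90 min, 37C/5% CO2; Ca2+ flux fluorescence → peak.freq.avg; peak.freq.avg = 0 dropped; bidirectional fit vs DMSO; EC05 POD.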

[19] = CCTE_Mundy_HCI_hN2_NOG_NeuriteLength: CCTE's Neurite Outgrowth Assay in human hN2 cells for Neurite Length, Mundy Lab (AID 2284220; active = hit-call score of the fitted dose curve at least 0.9, where 1 is the maximum)
In short: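 Plate hNP1-derived neurons, then add chemical 2 h later as a 1/10 dilution. Stain with anti-βIII-tubulin then Alexa Fluor-488 secondary, and image automatically to measure neurite length.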

[20] = CCTE_Mundy_HCI_hN2_NOG_NeuronCount: CCTE's Neurite Outgrowth Assay in human hN2 cells for Neuron Count, Mundy Lab (AID 2284221; active = hit-call score of the fitted dose curve at least 0.9, where 1 is the maximum)
In short: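 Read-out is the number of betaIII-tubulin-positive neurons imaged by automated high-content analysis, with DMSO as negative control.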

Measured: AC50

Chain of Tumor necrosis factor (Homo sapiens) (P01375 whole entry, looked up): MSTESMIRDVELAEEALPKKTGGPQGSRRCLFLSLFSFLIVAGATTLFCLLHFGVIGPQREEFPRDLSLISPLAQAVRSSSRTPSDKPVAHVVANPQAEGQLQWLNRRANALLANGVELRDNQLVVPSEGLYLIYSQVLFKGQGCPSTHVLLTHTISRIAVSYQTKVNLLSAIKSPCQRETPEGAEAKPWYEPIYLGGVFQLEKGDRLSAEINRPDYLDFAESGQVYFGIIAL

O=C(O)C(F)(F)C(F)(F)C(F)(F)C(F)(F)C(F)(F)C(F)(F)C(F)(F)F
active: [12] 30 µM | [14] 24 µM | [17] 5.95 µM
inactive: [1] | [2] | [3] | [4] | [5] | [6] | [7] | [8] | [9] | [10] | [11] | [12] | [13] | [14] | [15] | [16] | [17]

O=S(=O)(O)C(F)(F)C(F)(F)C(F)(F)C(F)(F)C(F)(F)C(F)(F)C(F)(F)C(F)(F)F
inactive: [1] | [2] | [3] | [4] | [5] | [6] | [7] | [8] | [9] | [10] | [12] | [13] | [14] | [15] | [16] | [17]
active: [12] 24 µM and 33.9 µM | [14] 19.5 µM

O=[N+]([O-])/N=C1\NCCN1Cc1ccc(Cl)nc1
inactive: [1] | [2] | [3] | [4] | [5] | [6] | [7] | [8] | [9] | [10] | [11]

CC[C@H](C)[C@H]1O[C@]2(C=C[C@@H]1C)C[C@@H]1C[C@@H](C/C=C(\C)[C@@H](O[C@H]3C[C@H](OC)[C@@H](O[C@H]4C[C@H](OC)[C@@H](O)[C@H](C)O4)[C@H](C)O3)[C@@H](C)/C=C/C=C3\CO[C@@H]4[C@H](O)C(C)=C[C@@H](C(=O)O1)[C@]34O)O2 (tested in a mixture with another compound)
active: [1] 5.05 µM | [3] 2.51 µM | [4] 0.896 µM | [5] 8.88 µM | [6] 8.48 µM | [7] 1.08 µM | [8] 1.41 µM | [9] 1.59 µM | [10] 1.75 µM | [11] 1.45 µM
inactive: [2]

CCOCN(C(=O)CCl)c1c(C)cccc1CC
active: [18] 4.73 µM

CN1CSC(=S)N(C)C1
inactive: [18]

O=S1OCC2C(CO1)C1(Cl)C(Cl)=C(Cl)C2(Cl)C1(Cl)Cl (stereo unspecified)
inactive: [1] | [9]
active: [2] 2.63 µM | [3] 22.4 µM | [4] 15 µM | [5] 22.1 µM | [6] 23.8 µM | [18] 4.73 µM | [8] 19.6 µM | [10] 23.4 µM | [11] 23 µM

CCC(C)(C)C(=O)OC1=C(c2ccc(Cl)cc2Cl)C(=O)OC12CCCCC2
inactive: [1] | [2] | [3] | [4] | [5] | [6] | [7] | [8] | [9] | [10] | [11]

COP(=O)(OC)OC=C(Cl)Cl
inactive: [3] | [4] | [5] | [6] | [7] | [8] | [19] | [9] | [10] | [11]
active: [1] 14.2 µM | [2] 91.4 µM | [4] 49 µM | [5] 77.3 µM | [6] 57.5 µM | [8] 9.71 µM | [20] 0.355 µM
